Hits are enriched below; roughly 1.2% of the tested compounds scored in any of these assays.
Sa RN4220 lethal – growth inhibition of S. aureus RN4220, primary screen, OD600; hit rate 0.33% among 330,000; AID 1259311, 2017; 16 h; inhibition, % (concentration not given with the values); in the data active means inhibition above about 85%
MazEF act – activators of E. coli MazEF toxin-antitoxin RNase, primary screen, biochemical, fluorescence, uHTS; AID 504720, 2011; FAM/BHQ RNA-DNA oligo cleavage fluorescence, 5 h; activation, % at 20 µM; hit rate 0.32% among 350,000; Endoribonuclease toxin MazF (Escherichia coli (strain K12)), P0AE70; in the data active means activation above about 50%
Target sequence (P0AE70 whole entry, looked up): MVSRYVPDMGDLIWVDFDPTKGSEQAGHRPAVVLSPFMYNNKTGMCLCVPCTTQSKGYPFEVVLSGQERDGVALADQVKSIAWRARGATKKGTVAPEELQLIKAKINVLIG
BJeLR viability – MLPCN primary cell-based screen for lethality selective to Ras in HRASV12 cells; BJeLR (HRASV12) viability, CellTiter-Glo ATP luminescence, 48 h; inhibition, % (no concentration beside the values); hit rate 0.17% among 300,000; in the data active means inhibition above about 50%
SSB-PriA inh – inhibitors of Klebsiella pneumoniae PriA binding to SSB C-terminal tail, primary screen, biochemical, AlphaScreen; PriA–SSB C-terminal tail interaction (Klebsiella pneumoniae); AlphaScreen SSBct-PriA binding, biotinylated peptide; inhibition, % at 33 µM; hit rate 0.6% among 430,000; AID 1272365, 2023; in the data active means inhibition mostly above about 37%, no sharp cut-off; inactive means mostly below about 20%
Sa ugtP lethal – growth inhibition of ugtP-null S. aureus, primary screen, RN4220 ugtP deletion, OD600. 16 h. growth inhibition, % (test concentration not listed). hit rate 0.54% among 330,000; in the data active means growth inhibition above about 68%
Hits are given with their value.

Screening FC(F)(F)c1ccc(Cl)c(NC(=S)NN=Cc2ccccc2C(F)(F)F)c1 returned Sa RN4220 lethal inactive, SSB-PriA inh inactive and Sa ugtP lethal 86.
CCOc1cc(-c2nnc(NC(=O)c3cccc(Oc4ccccc4)c3)o2)cc(OCC)c1OCC was read as SSB-PriA inh inactive.
CCOc1ccc(NS(=O)(=O)c2ccc(C(=O)NCC(c3ccco3)N3CCCC3)cc2)cc1 (stereo unspecified) was read as Sa RN4220 lethal inactive, MazEF act 52, SSB-PriA inh inactive and Sa ugtP lethal inactive.
`COc1ccc(C2c3ccc(O)cc3Oc3ncn(CCN4CCOCC4)c(=N)c32)cc1` (stereo unspecified) gave Sa RN4220 lethal inactive, MazEF act inactive, BJeLR viability inactive, SSB-PriA inh inactive and Sa ugtP lethal inactive.
For O=S(=O)(Cc1ccco1)[C@H]1CCN(S(=O)(=O)c2ccccc2Br)C1 the results were SSB-PriA inh inactive.
`CC(=O)NN1C(=O)c2ccc3c4c(ccc(c24)C1=O)C(=O)N(NC(C)=O)C3=O` gave Sa RN4220 lethal inactive, MazEF act 69.4, BJeLR viability inactive, SSB-PriA inh inactive and Sa ugtP lethal inactive.
Cn1cnc(S(=O)(=O)N2CCC(S(=O)(=O)Cc3ccco3)CC2)c1 was read as SSB-PriA inh 68.0.
CN1CCCc2cc(CCNC(=O)Cc3ccc(F)cc3)ccc21 was read as SSB-PriA inh inactive.
Screening CN(Cc1ccccc1)c1oc(COc2ccccc2F)nc1C#N returned Sa RN4220 lethal inactive, MazEF act inactive, BJeLR viability inactive, SSB-PriA inh 51 and Sa ugtP lethal inactive.
`COc1ccccc1CN(C)CC(=O)Nc1cccc(S(=O)(=O)N2CCCC2)c1` gave Sa RN4220 lethal inactive, MazEF act inactive, SSB-PriA inh inactive and Sa ugtP lethal inactive.
`COCC(=O)N1CCCc2ccc(NC(=O)Cc3ccsc3)cc21` gave SSB-PriA inh 35.0.
`CCC1Cc2cc(O)ccc2C2=C1c1ccc(O)cc1CC2CC` (stereo unspecified) gave Sa RN4220 lethal 97.8 and Sa ugtP lethal inactive.
`CC1(C)CC(=O)C(N=Nc2cc([N+](=O)[O-])ccc2Br)=C(O)C1` gave SSB-PriA inh inactive.
`Cc1ccc(NC(=O)/C(C#N)=C(\N)C(Cl)(Cl)Cl)nc1` gave Sa RN4220 lethal inactive, MazEF act 165, BJeLR viability inactive, SSB-PriA inh inactive and Sa ugtP lethal inactive.
C(=C\c1ccc2ccccc2n1)/c1ccccc1 was read as Sa RN4220 lethal inactive, MazEF act inactive, BJeLR viability inactive, SSB-PriA inh inactive and Sa ugtP lethal inactive.
`O=C(CSCC(=O)Nc1ccccc1)N/N=C/c1c(O)ccc2ccccc12` gave MazEF act 86.2 and BJeLR viability inactive.
O=C(Nc1ccc(Br)c(C(F)(F)F)c1)c1ccccc1 was read as Sa RN4220 lethal inactive, MazEF act inactive, BJeLR viability inactive, SSB-PriA inh inactive and Sa ugtP lethal inactive.
For Cc1csc(NS(=O)(=O)c2cccc([N+](=O)[O-])c2)n1 the results were Sa RN4220 lethal inactive, MazEF act inactive, BJeLR viability inactive, SSB-PriA inh inactive and Sa ugtP lethal inactive.
Screening Cc1ccccc1C(=O)NC1CCN(Cc2ccccc2)CC1 returned Sa RN4220 lethal inactive, MazEF act inactive, BJeLR viability inactive, SSB-PriA inh inactive and Sa ugtP lethal inactive.
`COc1ccc(CNC(=O)C(C)N(C)Cc2cccc(F)c2)cc1` (stereo unspecified) gave Sa RN4220 lethal inactive, MazEF act inactive, BJeLR viability inactive, SSB-PriA inh inactive and Sa ugtP lethal inactive.
`COc1ccc(/C=C/c2nc3ccccc3c(=O)n2-c2cccc(C(=O)O)c2)cc1` gave Sa RN4220 lethal 92, MazEF act inactive, BJeLR viability inactive, SSB-PriA inh inactive and Sa ugtP lethal inactive.
For COC(CNC(=O)c1ccc(N2CCc3ccccc32)c([N+](=O)[O-])c1)OC the results were Sa RN4220 lethal inactive, MazEF act inactive, BJeLR viability inactive, SSB-PriA inh 48 and Sa ugtP lethal inactive.
`COC(=O)c1ccc2c(c1)C(C)(C)C(/C=C/c1ccc(OC)c(OC)c1OC)=[N+]2C` gave MazEF act inactive, BJeLR viability 52.0 and SSB-PriA inh inactive.
Screening Cc1ccc(NC(=O)c2cc3c(=O)oc4ccccc4c3s2)nc1 returned MazEF act inactive, BJeLR viability inactive and SSB-PriA inh inactive.
CC(C)=NNc1ncnc2nc[nH]c12 was read as MazEF act inactive and SSB-PriA inh 49.5.
`CCOC(=O)c1cc2ccc3ccccc3c2s1` gave Sa RN4220 lethal inactive, MazEF act inactive, BJeLR viability inactive, SSB-PriA inh inactive and Sa ugtP lethal 88.
For CC(C)(C)c1ccc(C(=O)NCc2n[nH]c(=S)n2-c2ccc(Cl)c(Cl)c2)cc1 the results were SSB-PriA inh inactive.
O=C1OC(c2cccs2)=N/C1=C\c1ccc(-c2cccc(Cl)c2)o1 was read as Sa RN4220 lethal inactive, MazEF act inactive, BJeLR viability inactive, SSB-PriA inh 91 and Sa ugtP lethal inactive.
CN1CCN(C(=O)CCCN2C(=O)/C(=C/c3cccc(Br)c3)SC2=S)CC1 was read as Sa RN4220 lethal inactive, MazEF act inactive, BJeLR viability 90.0, SSB-PriA inh inactive and Sa ugtP lethal inactive.
N#Cc1nc(COc2ccccc2Cl)oc1N1CCCC1 was read as Sa RN4220 lethal inactive, MazEF act inactive, BJeLR viability inactive, SSB-PriA inh inactive and Sa ugtP lethal inactive.
For CN1c2ccsc2C(=NNc2ccccc2)CS1(=O)=O the results were Sa RN4220 lethal inactive, SSB-PriA inh inactive and Sa ugtP lethal 96.
CNc1ccc(Br)cc(C(=O)/C=C/c2cccc(OC)c2)c1=O was read as Sa RN4220 lethal inactive, MazEF act inactive, BJeLR viability inactive, SSB-PriA inh inactive and Sa ugtP lethal inactive.
Screening O=C(Nc1cccc([N+](=O)[O-])c1)C1=Cc2ccccc2OC1 returned SSB-PriA inh inactive.
Oc1ccc(N=Nc2nc(-c3ccccc3)c(-c3ccccc3)[nH]2)cc1 was read as Sa RN4220 lethal inactive, MazEF act 126, BJeLR viability inactive, SSB-PriA inh inactive and Sa ugtP lethal inactive.
For Cc1ccc(N(C)C2=NC(=O)CS2)cc1Cl the results were Sa RN4220 lethal inactive, MazEF act inactive, BJeLR viability inactive, SSB-PriA inh inactive and Sa ugtP lethal inactive.

From PubChem BioAssay
